According to PubChem BioAssay AID1851 (National Center for Advancing Translational Sciences (NCATS), 2009):
Where “and” joins values, the source holds several entries; their conditions need not be identical. Identical values can stand only once. Among all 16,000 compounds or so, about 5,800 (36%) were called active. Another 23% or so got no clear call; they are omitted. This is one part of the list. Values without a mark were called inactive. The call rests on the fitted dose curve; in most records, active means well fitted curve in the direction sought with a large enough effect; inconclusive means small, poorly fitted or top-dose-only effect, or effect the other way; inactive means no such curve, though single readings can be large or run the other way.

target: Cytochrome P450 2C19 (Homo sapiens) (UniProt P33261); assay: Cytochrome panel assay with activity outcomes; conditions: recombinant CYP, pro-luciferin dealkylation, luminescence, p450-cyp2c19; series mostly up to 57.1 µM; activity, negative = inhibition: at the top concentration
On the % scale 0 is the no-effect control and ±100 the full control effect.

Chain of Cytochrome P450 2C19 (Homo sapiens) (P33261 whole entry, looked up): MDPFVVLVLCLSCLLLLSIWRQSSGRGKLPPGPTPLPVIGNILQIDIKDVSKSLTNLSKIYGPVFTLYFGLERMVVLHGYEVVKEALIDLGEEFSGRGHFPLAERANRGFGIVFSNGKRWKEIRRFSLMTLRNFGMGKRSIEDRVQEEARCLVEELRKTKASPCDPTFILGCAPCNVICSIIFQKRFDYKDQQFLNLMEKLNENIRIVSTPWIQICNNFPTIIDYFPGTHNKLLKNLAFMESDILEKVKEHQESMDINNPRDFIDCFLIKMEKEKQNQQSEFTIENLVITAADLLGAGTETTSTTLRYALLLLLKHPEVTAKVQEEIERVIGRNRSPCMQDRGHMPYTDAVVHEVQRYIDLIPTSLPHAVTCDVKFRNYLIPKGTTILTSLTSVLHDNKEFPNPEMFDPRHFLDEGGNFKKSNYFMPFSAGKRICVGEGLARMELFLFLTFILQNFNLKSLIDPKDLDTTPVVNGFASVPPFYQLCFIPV

SMILES	activity, negative = inhibition	AC50
O=C(c1cnccn1)N1CCC2(CCCN(c3ncccn3)C2)CC1	-29.3%	–
OC[C@@H]1O[C@H](n2cnc3c(/C=C(\O)c4ccccc4)ncnc32)[C@H](O)[C@@H]1O	34% [at 11.4 µM]	–
COc1ccc(CCNC[C@H](O)c2ccc(O)cc2)cc1OC	13.4%	–
CSc1nc(-c2ccc(C)cc2)[nH]c1S(=O)(=O)c1ccccc1	–	8.91 µM (active)
COc1ccc(C[C@@](C)(N)C(=O)O)cc1OC	-38% [at 25.6 µM]	–
CCOc1ccc(CN(C(=O)c2oc3ccccc3c2C)C2CCS(=O)(=O)C2)cc1 (configuration not stated)	–	1.41 µM (active)
CN(C)c1ccc(-c2cncnc2-n2ccnc2)cc1	–	3.98 µM (active)
N#Cc1c(-c2ccccc2)no[n+]1[O-]	-4.21%	–
COc1ccccc1C/C(N)=N/OC(=O)c1ccc(C)c([N+](=O)[O-])c1	–	8.91 µM (active)
O=S(=O)(/N=C(/Nc1ccc(F)cc1F)c1ccc(Cl)cc1)c1ccccc1	-10.4%	–
O=c1c(-c2ccc(F)cc2)nc2cnc(N3CCOCC3)nc2n1Cc1cccs1	-4.15%	–
O=C(COc1cccc2ccccc12)NNC(=O)c1cccs1	–	10 µM (active)
Nc1ncnc2c1ncn2CCCCC(=O)O	24.1% [at 11.4 µM]	–
O=C(O)c1ccccc1NCn1c(=S)sc2ccccc21	-40.3% [at 11.4 µM]	–
CN1CCN(c2nc(-c3ccccc3)cc(C(F)(F)F)n2)CC1	–	8.91 µM (active)
CCOC(=O)Nc1ccc2c(c1)N(C(=O)CCN1CCOCC1)c1ccccc1S2	-79.9% [at 25.6 µM]	–
CCS(=O)(=O)Nc1ccc(C2=NN(C(=O)c3ccco3)C(c3ccc(C)cc3)C2)cc1 (configuration not stated)	–	11.2 µM (active)
CCC(=O)c1ccc2c(c1)N(CCCN(C)C)c1ccccc1S2	-7.66%	–
Cn1cccc1C(=O)N1CCC2(CC1)CCN(c1ccccc1)CC2	-18.5%	–
COc1ccc2nc(SCC(=O)Nc3ccc4c(c3)OCCO4)[nH]c2c1	–	10 µM (active)
CC[C@H](Cc1c(I)cc(I)c(N)c1I)C(=O)O	-35.8% [at 25.6 µM]	–
CCOc1ccc(C(=O)Nc2cnn(Cc3ccc(Cl)c(Cl)c3)c2)cc1	–	3.55 µM (active)
CSc1nncc(/C(C)=N\Nc2ccccc2)n1	–	5.01 µM (active)
COc1ccc(S(=O)(=O)N2CC3CCCN3c3ccc(C(F)(F)F)cc32)cc1 (configuration not stated)	–	0.562 µM (active)

SMILES	activity, negative = inhibition	AC50
O=C(O)c1ccc(CNCc2ccccc2)cc1	-4.75% [at 11.4 µM]	–
O=C(O)c1[nH]c2c([N+](=O)[O-])cc([N+](=O)[O-])cc2c1C(=O)O	39.2% [at 11.4 µM]	–
O=[N+]([O-])c1ccc(CSc2ncnc3c2ncn3[C@@H]2O[C@@H](CO)[C@@H](O)[C@H]2O)cc1	33.6%	–
O=C(O)C(Cl)(c1ccccc1)c1ccccc1	-2.62% [at 11.4 µM]	–
C[C@@H](c1ccccc1)N1C(=O)[C@H]2[C@@H]3[C@H](O)[C@H](O)CC(=O)[C@H]3CC[C@H]2C1=O	13.8% [at 11.4 µM] and 0.79% [at 11.4 µM]	–
O=C(c1cc(C(F)(F)F)cc(C(F)(F)F)c1)N1CCC[C@@]2(CCN(Cc3ccncc3)C2)C1	–	0.2 µM (active)
O=S(=O)(Nc1ccc(Cc2ccncc2)cc1)c1ccc(Cl)c(Cl)c1	–	0.0251 µM (active)
CSc1ccc2nnc(-c3cccc(F)c3)n2n1	–	15.8 µM (active)
COc1ccc(-n2nnnc2-c2cn(C)nc2C(F)(F)F)cc1	–	2.24 µM (active)
Cn1c(=O)[nH]c(=O)c2c1nc(CN(Cc1ccccc1)Cc1ccccc1)n2CCN1CCOCC1	–	14.1 µM (active)
O=C(O)CCCCCCCC(=O)O	14.9%	–
Cc1cc(C)cc(Oc2nn[nH]n2)c1	-23%	–
Nc1nc2c(C(=O)NCc3cccs3)nnn2c2cccc(Cl)c12	12.5% [at 11.4 µM]	–
Cc1ccccc1-n1c(=O)cc(N2CC(C)OC(C)C2)[nH]c1=O (configuration not stated)	3.85%	–
N#CCCn1c(=O)c(CCc2ccccc2)nc2cnc(Oc3cccc(Cl)c3)nc21	–	6.31 µM (active)
CC1CCC(C(C)C)C(OCC(O)CN2CCN(Cc3ccccc3)CC2)C1 (configuration not stated)	–	3.55 µM (active)
O=S(=O)(c1cccc(C(F)(F)F)c1)N1CCC(c2cc(-c3cccc4ccccc34)n[nH]2)CC1	–	7.08 µM (active)
COc1cccc2c(=O)c(C(=O)NCc3cccs3)c[nH]c12	–	7.94 µM (active)
Cn1cnc([N+](=O)[O-])c1Sc1nc(N)nc2c1ncn2Cc1ccccc1	21.2% [at 11.4 µM]	–
COc1cccc(NC(=O)Cc2c(C(=O)O)[nH]c3ccccc23)c1	-10.4%	–
O=C(CSc1cccc2cccnc12)OCC(=O)c1ccccc1	–	10 µM (active)
O=C(c1cc(-c2ccco2)on1)N1CCOCC1	-29.1%	–
O=c1c(Cl)c(N2CCN(S(=O)(=O)c3ccc(F)cc3)CC2)cnn1-c1cccc(Cl)c1	–	4.47 µM (active)
